Structures are written as SMILES.

The results in this text go back to ChEMBL document CHEMBL1961873, “Compounds: GSK PKIS; Assays: Nanosyn kinase panel” (2012).

Experiment [1] deals with Sphingosine kinase 1 (Homo sapiens) (UniProt Q9NYA1). The conditions noted are these: at 1 µM.
The target in experiment [2] is T1, Sphingosine kinase 2 (Homo sapiens) (UniProt Q9NRA0).
T1 sequence (whole entry): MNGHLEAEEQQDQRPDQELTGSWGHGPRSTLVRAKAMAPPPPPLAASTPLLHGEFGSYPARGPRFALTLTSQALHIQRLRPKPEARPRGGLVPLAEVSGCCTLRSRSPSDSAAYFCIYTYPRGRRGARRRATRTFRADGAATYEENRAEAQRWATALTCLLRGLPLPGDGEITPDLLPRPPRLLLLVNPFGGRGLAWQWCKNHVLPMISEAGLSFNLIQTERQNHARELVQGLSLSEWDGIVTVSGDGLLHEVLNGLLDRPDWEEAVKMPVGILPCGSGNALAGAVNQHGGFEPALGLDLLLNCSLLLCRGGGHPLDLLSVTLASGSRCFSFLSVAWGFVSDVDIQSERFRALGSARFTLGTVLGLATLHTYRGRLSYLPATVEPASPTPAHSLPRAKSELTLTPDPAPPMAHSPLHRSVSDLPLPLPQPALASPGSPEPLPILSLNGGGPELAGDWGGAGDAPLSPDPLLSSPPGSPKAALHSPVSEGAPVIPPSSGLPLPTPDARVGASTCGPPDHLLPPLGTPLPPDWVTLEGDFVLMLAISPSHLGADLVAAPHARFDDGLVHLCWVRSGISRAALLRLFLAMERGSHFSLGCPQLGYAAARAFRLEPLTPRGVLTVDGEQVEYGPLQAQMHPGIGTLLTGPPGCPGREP
The conditions noted are these: at 0.1 µM.

Experiment [3] addresses T1, Sphingosine kinase 2 (Homo sapiens). The conditions noted are these: at 1 µM.
In experiment [4] the target is Casein kinase II subunit alpha (Homo sapiens) (UniProt P68400). The conditions noted are these: at 0.1 µM.
Casein kinase II subunit alpha (Homo sapiens), sequence (P68400 whole entry, looked up): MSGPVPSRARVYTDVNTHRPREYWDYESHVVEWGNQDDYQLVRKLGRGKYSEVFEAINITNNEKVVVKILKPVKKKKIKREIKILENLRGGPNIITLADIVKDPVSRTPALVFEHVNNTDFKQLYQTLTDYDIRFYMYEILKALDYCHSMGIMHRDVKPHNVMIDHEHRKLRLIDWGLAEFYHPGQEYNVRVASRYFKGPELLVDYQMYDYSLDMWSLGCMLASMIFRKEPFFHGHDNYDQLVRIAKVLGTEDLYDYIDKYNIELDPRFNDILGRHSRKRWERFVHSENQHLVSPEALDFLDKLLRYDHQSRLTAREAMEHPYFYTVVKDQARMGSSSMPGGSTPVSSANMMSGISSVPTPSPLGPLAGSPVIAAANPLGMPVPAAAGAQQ
For experiment [5] the target is unchanged. The conditions noted are these: at 1 µM.
Experiment [6] has as its target T2, Inhibitor of nuclear factor kappa-B kinase subunit alpha (Homo sapiens) (UniProt O15111).
T2 sequence (whole entry): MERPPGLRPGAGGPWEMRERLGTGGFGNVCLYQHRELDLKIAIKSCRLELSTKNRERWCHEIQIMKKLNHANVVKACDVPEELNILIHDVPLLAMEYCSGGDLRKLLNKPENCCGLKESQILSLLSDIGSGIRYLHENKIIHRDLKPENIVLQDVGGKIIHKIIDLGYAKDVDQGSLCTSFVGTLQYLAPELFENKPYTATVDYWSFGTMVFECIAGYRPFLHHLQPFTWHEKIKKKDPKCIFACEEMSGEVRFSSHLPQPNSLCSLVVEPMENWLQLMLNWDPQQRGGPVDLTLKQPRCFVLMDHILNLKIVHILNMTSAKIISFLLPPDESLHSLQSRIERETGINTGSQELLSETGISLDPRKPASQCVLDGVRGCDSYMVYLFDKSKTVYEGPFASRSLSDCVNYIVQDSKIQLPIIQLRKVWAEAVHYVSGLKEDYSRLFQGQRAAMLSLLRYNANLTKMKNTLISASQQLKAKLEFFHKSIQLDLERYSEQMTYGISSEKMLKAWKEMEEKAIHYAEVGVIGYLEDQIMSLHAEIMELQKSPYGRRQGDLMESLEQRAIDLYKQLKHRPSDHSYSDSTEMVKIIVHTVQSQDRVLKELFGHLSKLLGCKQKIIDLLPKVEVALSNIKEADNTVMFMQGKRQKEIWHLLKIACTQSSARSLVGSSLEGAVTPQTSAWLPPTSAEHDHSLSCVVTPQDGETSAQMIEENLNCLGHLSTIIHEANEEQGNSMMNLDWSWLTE
The conditions noted are these: at 0.1 µM.

Experiment [7] concerns the target T2, Inhibitor of nuclear factor kappa-B kinase subunit alpha (Homo sapiens). The conditions noted are these: at 1 µM.
Experiment [8] deals with T3, Inhibitor of nuclear factor kappa-B kinase subunit beta (Homo sapiens) (UniProt O14920).
T3 sequence (whole entry): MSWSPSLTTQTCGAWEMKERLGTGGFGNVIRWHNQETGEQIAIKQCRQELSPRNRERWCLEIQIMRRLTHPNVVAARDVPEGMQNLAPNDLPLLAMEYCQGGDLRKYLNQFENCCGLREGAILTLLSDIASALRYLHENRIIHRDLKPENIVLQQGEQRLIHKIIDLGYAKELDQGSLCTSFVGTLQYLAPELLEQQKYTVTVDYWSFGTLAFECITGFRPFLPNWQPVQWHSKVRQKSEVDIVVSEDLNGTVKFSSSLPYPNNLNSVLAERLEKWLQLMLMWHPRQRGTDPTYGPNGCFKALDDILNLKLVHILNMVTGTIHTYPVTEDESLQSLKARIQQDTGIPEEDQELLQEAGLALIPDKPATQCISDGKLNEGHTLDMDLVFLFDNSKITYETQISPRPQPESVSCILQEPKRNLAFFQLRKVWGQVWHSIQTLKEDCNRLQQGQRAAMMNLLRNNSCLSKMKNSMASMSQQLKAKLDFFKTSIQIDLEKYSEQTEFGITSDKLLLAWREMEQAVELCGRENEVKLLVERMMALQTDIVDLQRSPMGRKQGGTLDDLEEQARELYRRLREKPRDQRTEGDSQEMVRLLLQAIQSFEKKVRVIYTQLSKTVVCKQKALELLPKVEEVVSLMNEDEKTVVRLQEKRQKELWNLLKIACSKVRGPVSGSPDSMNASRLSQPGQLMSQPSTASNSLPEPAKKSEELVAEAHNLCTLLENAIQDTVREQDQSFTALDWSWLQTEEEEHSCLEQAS
The conditions noted are these: at 0.1 µM.

Experiment [9] addresses T3, Inhibitor of nuclear factor kappa-B kinase subunit beta (Homo sapiens). The conditions noted are these: at 1 µM.
The target in experiment [10] is T4, Inhibitor of nuclear factor kappa-B kinase subunit epsilon (Homo sapiens) (UniProt Q14164).
T4 sequence (whole entry): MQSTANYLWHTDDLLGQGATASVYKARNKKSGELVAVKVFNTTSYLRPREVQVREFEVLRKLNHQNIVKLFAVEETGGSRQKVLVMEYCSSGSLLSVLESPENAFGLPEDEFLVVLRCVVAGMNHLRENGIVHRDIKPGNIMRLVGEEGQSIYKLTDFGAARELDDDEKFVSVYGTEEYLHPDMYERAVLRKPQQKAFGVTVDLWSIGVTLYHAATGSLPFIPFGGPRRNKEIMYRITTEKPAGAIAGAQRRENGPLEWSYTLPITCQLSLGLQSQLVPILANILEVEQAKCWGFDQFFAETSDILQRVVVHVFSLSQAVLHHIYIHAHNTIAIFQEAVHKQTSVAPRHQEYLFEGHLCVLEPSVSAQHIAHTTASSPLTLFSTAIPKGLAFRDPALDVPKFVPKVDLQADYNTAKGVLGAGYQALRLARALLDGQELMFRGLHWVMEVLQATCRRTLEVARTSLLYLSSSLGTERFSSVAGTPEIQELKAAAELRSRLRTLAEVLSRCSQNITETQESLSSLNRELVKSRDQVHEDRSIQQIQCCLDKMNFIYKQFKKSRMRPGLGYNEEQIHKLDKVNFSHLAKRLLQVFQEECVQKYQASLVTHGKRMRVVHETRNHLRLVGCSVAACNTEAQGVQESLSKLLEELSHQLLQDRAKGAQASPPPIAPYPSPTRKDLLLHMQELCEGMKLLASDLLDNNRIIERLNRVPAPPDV
The conditions noted are these: at 0.1 µM.

Experiment [11] has as its target T4, Inhibitor of nuclear factor kappa-B kinase subunit epsilon (Homo sapiens). The conditions noted are these: at 1 µM.
Experiment [12] concerns the target T5, Serine/threonine-protein kinase Nek1 (Homo sapiens) (UniProt Q96PY6).
T5 sequence (whole entry): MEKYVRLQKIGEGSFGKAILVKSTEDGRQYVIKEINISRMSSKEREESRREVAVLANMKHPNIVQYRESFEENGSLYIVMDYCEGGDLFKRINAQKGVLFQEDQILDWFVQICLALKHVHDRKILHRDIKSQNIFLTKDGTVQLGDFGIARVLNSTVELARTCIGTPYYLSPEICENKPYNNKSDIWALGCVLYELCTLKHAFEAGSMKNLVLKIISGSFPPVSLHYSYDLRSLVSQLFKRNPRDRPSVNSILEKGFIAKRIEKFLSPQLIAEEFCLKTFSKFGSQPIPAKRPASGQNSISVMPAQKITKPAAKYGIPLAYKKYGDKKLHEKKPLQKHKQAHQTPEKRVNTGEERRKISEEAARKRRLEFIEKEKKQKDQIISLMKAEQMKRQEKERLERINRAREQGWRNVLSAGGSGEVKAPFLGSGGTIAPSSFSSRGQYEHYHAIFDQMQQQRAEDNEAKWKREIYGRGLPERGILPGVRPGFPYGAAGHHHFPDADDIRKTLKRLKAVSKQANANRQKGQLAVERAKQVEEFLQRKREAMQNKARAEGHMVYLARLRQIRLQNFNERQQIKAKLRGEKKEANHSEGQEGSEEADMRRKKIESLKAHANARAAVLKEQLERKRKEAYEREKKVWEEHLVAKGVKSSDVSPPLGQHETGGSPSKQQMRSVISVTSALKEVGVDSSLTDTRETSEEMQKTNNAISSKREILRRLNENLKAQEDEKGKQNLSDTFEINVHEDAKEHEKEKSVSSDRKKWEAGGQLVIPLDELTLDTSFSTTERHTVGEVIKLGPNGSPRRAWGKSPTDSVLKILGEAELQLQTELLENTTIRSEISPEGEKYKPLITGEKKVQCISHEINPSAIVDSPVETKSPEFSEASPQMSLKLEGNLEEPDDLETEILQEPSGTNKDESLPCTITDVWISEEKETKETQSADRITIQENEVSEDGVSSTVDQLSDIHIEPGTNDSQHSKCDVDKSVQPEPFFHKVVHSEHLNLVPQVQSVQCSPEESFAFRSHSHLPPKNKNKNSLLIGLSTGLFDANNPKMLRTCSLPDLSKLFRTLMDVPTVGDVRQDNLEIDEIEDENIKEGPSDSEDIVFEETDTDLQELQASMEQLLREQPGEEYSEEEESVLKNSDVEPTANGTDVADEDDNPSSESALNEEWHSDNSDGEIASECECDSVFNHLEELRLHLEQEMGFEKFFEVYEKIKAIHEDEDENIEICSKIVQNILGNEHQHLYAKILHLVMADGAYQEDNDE
The conditions noted are these: at 0.1 µM.

Experiment [13] concerns the target T5, Serine/threonine-protein kinase Nek1 (Homo sapiens). The conditions noted are these: at 1 µM.
Experiment [14] deals with T6, Serine/threonine-protein kinase Nek2 (Homo sapiens) (UniProt P51955).
T6 sequence (whole entry): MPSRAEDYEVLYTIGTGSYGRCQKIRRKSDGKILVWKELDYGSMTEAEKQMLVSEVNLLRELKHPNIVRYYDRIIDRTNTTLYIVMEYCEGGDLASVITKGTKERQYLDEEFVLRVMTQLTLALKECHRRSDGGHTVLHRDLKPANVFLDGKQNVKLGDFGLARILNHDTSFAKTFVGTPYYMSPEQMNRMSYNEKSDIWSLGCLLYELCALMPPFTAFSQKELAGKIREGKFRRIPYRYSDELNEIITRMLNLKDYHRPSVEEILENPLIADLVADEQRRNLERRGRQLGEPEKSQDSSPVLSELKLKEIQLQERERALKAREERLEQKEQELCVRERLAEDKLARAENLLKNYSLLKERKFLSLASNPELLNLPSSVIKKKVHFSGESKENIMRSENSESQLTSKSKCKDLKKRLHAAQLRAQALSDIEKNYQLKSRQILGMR
The conditions noted are these: at 0.1 µM.

For experiment [15], the target named is T6, Serine/threonine-protein kinase Nek2 (Homo sapiens). The conditions noted are these: at 1 µM.
Experiment [16] addresses Serine/threonine-protein kinase Nek6 (Homo sapiens) (UniProt Q9HC98). The conditions noted are these: at 0.1 µM.
For experiment [17] the target is unchanged. The conditions noted are these: at 1 µM.
Experiment [18] addresses Serine/threonine-protein kinase Nek7 (Homo sapiens) (UniProt Q8TDX7). The conditions noted are these: at 0.1 µM.
For experiment [19] the target is unchanged. The conditions noted are these: at 1 µM.
The target in experiment [20] is T7, Serine/threonine-protein kinase Nek9 (Homo sapiens) (UniProt Q8TD19).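 Further: reported value is the mean percent inhibition of NEK9.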
T7 sequence (whole entry): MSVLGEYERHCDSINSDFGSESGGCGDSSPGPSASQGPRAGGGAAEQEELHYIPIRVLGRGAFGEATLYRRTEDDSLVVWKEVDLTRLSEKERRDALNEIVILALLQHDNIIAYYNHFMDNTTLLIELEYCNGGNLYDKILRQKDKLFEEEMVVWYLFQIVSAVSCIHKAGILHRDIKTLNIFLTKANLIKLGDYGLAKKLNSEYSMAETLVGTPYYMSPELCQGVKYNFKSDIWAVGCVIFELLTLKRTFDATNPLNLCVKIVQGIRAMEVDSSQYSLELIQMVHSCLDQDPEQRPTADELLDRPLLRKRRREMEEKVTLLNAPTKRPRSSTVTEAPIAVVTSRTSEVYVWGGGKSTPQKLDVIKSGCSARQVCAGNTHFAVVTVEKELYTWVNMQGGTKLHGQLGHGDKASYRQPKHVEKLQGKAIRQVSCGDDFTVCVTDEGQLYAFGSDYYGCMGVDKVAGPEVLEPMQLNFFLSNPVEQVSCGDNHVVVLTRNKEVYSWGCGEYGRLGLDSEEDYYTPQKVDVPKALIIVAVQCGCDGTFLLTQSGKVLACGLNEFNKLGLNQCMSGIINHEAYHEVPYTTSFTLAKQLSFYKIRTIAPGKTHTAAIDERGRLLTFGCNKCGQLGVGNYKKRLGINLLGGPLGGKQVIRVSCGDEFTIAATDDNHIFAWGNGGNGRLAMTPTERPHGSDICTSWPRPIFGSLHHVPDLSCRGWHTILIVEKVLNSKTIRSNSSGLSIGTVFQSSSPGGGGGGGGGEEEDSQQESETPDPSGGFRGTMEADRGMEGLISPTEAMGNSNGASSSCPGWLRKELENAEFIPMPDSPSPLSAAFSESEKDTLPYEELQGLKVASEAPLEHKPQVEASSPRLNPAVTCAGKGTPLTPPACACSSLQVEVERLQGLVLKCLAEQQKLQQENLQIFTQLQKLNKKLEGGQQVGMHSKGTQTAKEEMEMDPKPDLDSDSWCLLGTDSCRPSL
The conditions noted are these: at 0.1 µM.

Serine/threonine-protein kinase Nek7 (Homo sapiens), sequence (Q8TDX7 whole entry, looked up): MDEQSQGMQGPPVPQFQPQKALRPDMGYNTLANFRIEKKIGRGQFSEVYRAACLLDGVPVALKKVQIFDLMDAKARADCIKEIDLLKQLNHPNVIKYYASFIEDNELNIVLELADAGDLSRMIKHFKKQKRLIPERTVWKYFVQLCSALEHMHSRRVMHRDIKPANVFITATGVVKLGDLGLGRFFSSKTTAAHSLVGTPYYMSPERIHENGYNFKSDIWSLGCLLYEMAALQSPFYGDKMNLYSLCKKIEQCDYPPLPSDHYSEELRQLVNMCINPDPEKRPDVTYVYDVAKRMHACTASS
Serine/threonine-protein kinase Nek6 (Homo sapiens), sequence (Q9HC98 whole entry): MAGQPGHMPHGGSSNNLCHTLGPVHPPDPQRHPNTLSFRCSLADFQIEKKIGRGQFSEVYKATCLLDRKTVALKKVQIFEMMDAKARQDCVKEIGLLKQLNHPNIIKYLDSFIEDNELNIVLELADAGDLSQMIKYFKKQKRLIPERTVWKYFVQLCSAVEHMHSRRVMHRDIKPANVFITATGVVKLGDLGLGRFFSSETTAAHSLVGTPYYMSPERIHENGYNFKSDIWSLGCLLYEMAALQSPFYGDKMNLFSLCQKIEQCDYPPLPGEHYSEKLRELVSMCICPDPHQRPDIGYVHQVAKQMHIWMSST
Sphingosine kinase 1 (Homo sapiens), sequence (Q9NYA1 whole entry): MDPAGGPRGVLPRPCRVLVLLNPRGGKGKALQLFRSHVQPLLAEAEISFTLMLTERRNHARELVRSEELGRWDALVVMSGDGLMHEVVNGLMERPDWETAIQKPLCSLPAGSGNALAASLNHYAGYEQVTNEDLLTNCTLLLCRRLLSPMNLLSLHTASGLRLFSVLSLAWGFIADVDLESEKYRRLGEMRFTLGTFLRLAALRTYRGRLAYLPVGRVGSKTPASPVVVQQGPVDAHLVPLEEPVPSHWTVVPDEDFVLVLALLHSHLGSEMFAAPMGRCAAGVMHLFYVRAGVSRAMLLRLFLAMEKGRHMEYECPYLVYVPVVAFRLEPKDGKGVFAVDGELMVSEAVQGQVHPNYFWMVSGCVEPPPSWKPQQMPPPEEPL

Broadly, the inhibition is the change of the read-out against control, counted positive when it falls. On to `COc1ccccc1-c1cc(/C=C2\C(=O)Nc3ncc(Br)cc32)cc(Br)c1O`, for which the inhibition in experiment [1] is -2.44%; in experiment [2] it was 2.31%; in experiment [3], 0.1%; in experiment [4] it was 1.59%; in experiment [5] it was 3.83%; in experiment [6], 0.19%. Further, the inhibition in [7] was 0.71%; in [8], 5.58%; in [9] it was -0.48%; in experiment [10], 10.9%; in [11], 12.5%; in [12] it was 2.67%. Moreover, the inhibition came to 0.39% in experiment [13]; 6.8% in experiment [14]; 6.16% in experiment [15]; 3.44% in experiment [16]; 0.04% in experiment [17]; 6.5% in [18]. For the same molecule, the inhibition in experiment [19] was 3.62%; in experiment [20], 3.73%.
